# Laboratory results from PubChem BioAssay (NCI).
# The panel holds about 79,000 compounds, 15% with a hit somewhere; the sample as a whole holds those more often. Values without a mark were called inactive. The source made the active and inactive calls. Rule as the data show it: active = growth inhibition above about 70%; inactive = the rest.
# How the values were obtained:
# [1] = NCI Yeast Anticancer Drug Screen. Data for the rad50 strain (AID 155);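 also: 0% = growth of vehicle-only cultures of the same strain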; conditions: S. cerevisiae rad50 strain growth inhibition; at 50.0 µM; active compounds read high
# Method in brief: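 Growth of the mutant yeast was measured after compound exposure and referenced to vehicle-treated cultures.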
# [2] = NCI Yeast Anticancer Drug Screen. Data for the mec2-1 strain (AID 157); conditions: S. cerevisiae mec2-1 strain, at 50.0 µM, active compounds read high
# Method in brief: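 mec2-1 yeast strain, carrying an alteration in DNA damage repair or cell cycle control, was exposed to compounds; growth inhibition was measured relative to vehicle-treated controls.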
# [3] = NCI Yeast Anticancer Drug Screen. Data for the sgs1 mgt1 strain (AID 161);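 also: 0% = growth of cultures given vehicle only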; conditions: S. cerevisiae sgs1 mgt1 strain, at 50.0 µM, active compounds read high
# Method in brief: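 Compounds are added to genetically altered yeast, and growth is compared with cultures given vehicle alone to give percent inhibition.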
# [4] = NCI Yeast Anticancer Drug Screen. Data for the cln2 rad14 strain (AID 165);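 also: 0% = growth equal to vehicle treated cultures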; conditions: S. cerevisiae cln2 rad14 strain, at 50.0 µM, active compounds read high
# Method in brief: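 Yeast carrying cln2 and rad14 alterations (cell cycle control and DNA damage repair) were exposed to compounds. Growth inhibition was measured against vehicle-treated controls.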
# [5] = NCI Yeast Anticancer Drug Screen. Data for the bub3 strain (AID 167); conditions: S. cerevisiae bub3 mutant strain, at 50.0 µM, active compounds read high
# Method in brief: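 Whole-cell yeast assay. The mutant strain was incubated with compounds, and growth inhibition was determined by comparison with vehicle-treated cells.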
# [6] = NCI Yeast Anticancer Drug Screen. Data for the mlh1 rad18 strain (AID 175); conditions: S. cerevisiae mlh1 rad18 strain growth inhibition; at 50.0 µM; active compounds read high
# Method in brief: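 Growth inhibition of the yeast strain was measured after compound exposure and expressed relative to vehicle-treated controls. The strain carries defined defects in DNA damage repair.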
SMILES,growth inhibition [1],growth inhibition [2],growth inhibition [3] [%],growth inhibition [4],growth inhibition [5],growth inhibition [6]
CCCC(=O)Oc1cc(C)ccc1C(C)(C)C,-17.9%,-22.6%,-12.3,-33.6%,-35.6%,-42%
COc1ccc(C(=O)N/N=C/c2cccc(OC)c2OC)cc1,-6.3%,-4.75%,-20.1,-26.2%,13.1%,-41.8%
CCOC(=O)c1cc2c(ccc3cc(C(=O)OCC)[nH]c32)[nH]1,21.9%,26.1%,26.8,4.2%,24.4%,-11.3%
CCCCCCCCCCCCCCC[N+](C)(C)C,99.5% (active),99.3% (active),36.1,99.2% (active),97.5% (active),99.5% (active)
c1ccc2c(c1)c1c(n2CCOCCN2CCCC2)CCCC1,21.6%,2.6%,2.45,27%,0%,-55.8%
CCCCC(CC)(CC(=O)O)CC(=O)O,10.4%,9.85%,12.3,-14.8%,7.85%,7.1%
COC(=O)C(=C(C)C)S(=O)c1ccccc1 (configuration not stated),-9.85%,1.4%,-3.55,-16%,-13.6%,3.45%
CCc1cccc(C(C)CC)c1NC(=O)CC1C(=O)Nc2ccccc2S1=O (configuration not stated),15.2%,0.65%,7.2,18.1%,32.5%,15.2%
CCOC(=O)C1=C(C(=O)c2ccccc2)C(c2ccc(Cl)cc2Cl)C(C(=O)c2ccccc2)=C(C(=O)OCC)N1,-11.3%,-8.2%,-16.6,-3.45%,-9%,-1.5%
ON(Cc1ccccc1)Cc1ccccc1,-3.95%,-26.9%,12.9,12.8%,9.5%,-19.1%
O=[N+]([O-])c1ccc(OCCSc2ccccc2)cc1,9%,33%,55,12.6%,60.2%,12.8%
CC(=O)Nc1ccc(S(=O)(=O)NN)cc1,-15.7%,-12.1%,-4.75,10.2%,5.25%,9.1%
O=c1/c(=C\C=C\c2ccccc2)sc2n1CCN=2,-15.7%,-40.6%,-11.3,-10.8%,-22.2%,-13.5%
Cc1ccc(C2OC2C(=O)c2ccccc2)cc1 (configuration not stated),0.05%,0.25%,-19.5,-48.5%,-36%,5.85%
N#Cc1c(-c2ccc(Cl)cc2)cn2c1[nH]c(=O)c1c3c(sc12)CCCC3,13.2%,10.2%,0.15,-6.8%,-4.25%,1.35%
O=[N+]([O-])c1ccc(CS(=O)(=O)O)cc1,6.25%,-9.05%,-6.4,-15.1%,8.8%,-5.6%
CN(CCSCC(N)C(=O)O)CCSCC(N)C(=O)O (configuration not stated),5%,11.2%,0.7,29.4%,-58%,28.6%
COC(=O)CC(NC(=O)CNC(=O)OCc1ccccc1)C(=O)NCC(=O)Oc1ccc([N+](=O)[O-])cc1 (configuration not stated),21%,2%,18.8,15.1%,-0.65%,12%
Cc1ccc2c(-c3ccc4ccccc4c3)c3ccccc3cc2c1,7.7%,-10.2%,-2.8,-12.6%,-2.35%,-40.5%
CCC(C)C(CC)C(=O)N(C)C(=O)N(C)C(C)=O (configuration not stated),-19.2%,33.3%,4.5,-33.5%,13.7%,12.5%
C=CC(C)(C)NC(C(=O)N1CCC[C@H]1c1nc(-c2nc(C(=O)OCC=C(C)C)c(C)o2)c(C)o1)C(C)C (some centres not stated),-4.25%,-10.7%,15.6,-11.3%,3.05%,-2.85%

SMILES,growth inhibition [1],growth inhibition [2],growth inhibition [3] [%],growth inhibition [4],growth inhibition [5],growth inhibition [6]
CN(CCN(C)C(=O)CCn1cc(F)c(=O)[nH]c1=O)C(=O)CCn1cc(F)c(=O)[nH]c1=O,26.1%,18.2%,50.4,18.1%,3.05%,29.9%
Cc1ccc2[nH]c(=O)cc(C)c2c1,15.2%,-0.45%,13.8,20.2%,8.15%,30.8%
COc1c(O)ccc(C(=O)O)c1N,13%,6.55%,14.1,10.1%,8.95%,-17.4%
O=c1[nH]nc(-c2ccccc2)c2c1[nH]c1ccccc12,-13.8%,-15.7%,-0.85,-33.9%,-12.4%,-12.1%
COc1ccc([N+](=O)[O-])c2c1CONC2c1c(CO)cnc(C)c1O (configuration not stated),35.1%,-12.2%,27.2,-22.4%,5.3%,-2.7%
O/N=C1/CCCc2nonc21,-18.6%,-3.15%,-0.3,4.35%,-8.2%,-6.5%
CCOC(=O)C(C)(C)OC(C)=O,39.2%,21.4%,19.6,13.8%,4.2%,2.15%
CN1CCS(=O)(=O)C2CCCCC2C1=O (configuration not stated),1.25%,-13.4%,4.85,11.8%,10.5%,1.1%
CC(C)(N)CNCCO,-3.25%,2.05%,-8.9,-18.1%,-1.7%,0.4%
CN(C)S(=O)(=O)C(C(=O)Nc1ccccc1)c1ccccc1 (configuration not stated),-1.15%,13.8%,3,-34.7%,-5.95%,-10.5%
O=S(O)c1cc(Cl)c(O)c(Cl)c1,-7.1%,1.3%,-7.05,-37.5%,-5.1%,-2.75%
CC1CC/C(=C\c2ccccc2)C(=O)/C1=C/c1ccccc1 (configuration not stated),22.2%,-11.1%,13.8,9.45%,30.2%,28.8%
OCC1C2C=CC1CC2 (configuration not stated),-1.4%,-1.8%,15.2,-0.85%,11.7%,-2.7%
CCNC(=O)NCC,-16.4%,-19.4%,-32.7,-29.2%,-2%,-3.4%
Clc1cccc(-c2sc(-c3cccs3)cc2Cc2cccs2)c1,-42.8%,-39.8%,-29.4,2.2%,-9.2%,-14.5%
c1csc(C2=NCCC2)c1,0.35%,-6.65%,6.35,36.5%,31.6%,3.3%
Cc1cc2c3ccccc3n(C)c2c2c1C(=O)c1ccccc1C2=O,15.8%,28%,3.3,5.45%,17.4%,11.2%
CCCC(O)c1ccccc1Cl (configuration not stated),21.8%,18.9%,24.9,16%,-28.4%,5.3%
CCOC(=O)c1cc(CC)sc1N,-1.55%,-9.75%,10.7,-10.2%,12.2%,-12.5%
Oc1ccc(-c2csc(NNC3=NC/C(=C/c4ccc5c(c4)OCO5)S3)n2)cc1O,30.9%,-16.9%,40.4,-11.4%,21.1%,40.8%
CC(C)(c1ccc(C(=O)O)cc1)c1ccc(C(=O)O)cc1,-1.65%,5.05%,-1.1,-5.7%,-14.5%,-9.15%
